Bioassay records: PubChem, several laboratories
HSF1 inh – HSF1 inhibition; actives 0.77% (n = 300,000); activity change, negative = inhibition, % at 7.5 µM (by protocol); NIH3T3-HGL HSE-luciferase, MG132-induced, luminescence 8 h; stronger effect = lower value;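 active means more than half of replicate wells show activity change below -50%, luminescence cut by over half; inconclusive means some wells, but at most half, below -50%; inactive means no replicate well below -50%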;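 further: luciferase reports HSF-1 transcriptional activity via heat shock element; 0% = median of DMSO wells and -100% = zero luminescence signal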
SMARCA2 activ – activators of SMARCA2 function | MG213 cells, MMTV-luciferase reporter, dexamethasone, overnight | activation, % at 9.1 µM | actives 1% (n = 370,000); in the data active means activation above about 7.8%;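 further: 0% = vehicle wells and 100% = reference activator wells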
Wnt act – activates Wnt/beta-catenin signaling in a reporter cell assay | activator, plate reader | activation, % at 9.35 µM | actives 1.2% (n = 300,000) | AID 743398; in the data active means activation above about 30%, passing the limit was not always enough; inconclusive means no clear call, values can overlap the other calls;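 further: 0% = neutral control wells and 100% = positive control wells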
HSF-1 act – increases HSF-1 driven luciferase reporter signal | NIH3T3-HGL HSF-1 luciferase reporter, MG132, 8 h; 100% = twice DMSO control signal | activation, % at 9 µM | actives 1.7% (n = 300,000) | AID 504408;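 active means mean replicate activation of at least 50% with a set share of replicates each reaching 50%; inconclusive means only one of those two conditions met; inactive means mean below 50% and too few replicates reaching it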;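 further: 0% = median of the neutral control wells and 100% = twice that signal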
MITF act – activators of MITF-driven TRPM1 promoter activity in SK-MEL-5 cells; SK-MEL-5 TRPM1-promoter luciferase, 24 h; % of positive control, neutral wells = 0; activation, % at 12.5 µM; actives 0.75% (n = 300,000);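 active means mean activation of at least 80% with every replicate also reaching 80%; inconclusive means mean reaches 80% but some replicate falls short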;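 further: 0% = neutral control wells and 100% = parthenolide positive control wells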
esBAF inh – inhibitors of esBAF chromatin remodeling in mouse ES cells. Bmi1-luciferase knock-in reporter, 24 h; 100% = twice the neutral-well signal. AID 602393. actives 2% (n = 350,000). reporter increase, % at 12.5 µM; in the data active means activation above about 40%; inconclusive means no clear call, values can overlap the other calls;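 further: 0% = median of the plate's neutral control wells and 100% = double that signal; a rise in the Bmi1 reporter signal indicates esBAF inhibition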
Starred values were filed as active, the others as inactive; ? = inconclusive; . = not tested or not shown. The list is not random: actives were taken first. Their share in the collection is about 4.3%.

SMILES	HSF1 inh	SMARCA2 activ	Wnt act	HSF-1 act	MITF act	esBAF inh
CC(C)S(=O)(=O)N1CCCC(c2cc(C(=O)Nc3ccc(F)c(Cl)c3)no2)C1 (centres undefined)	.	-1.3	31.6*	.	.	47.9*
O=C(NCC(=O)N1CCN(Cc2ccccc2)CC1)c1cccs1	.	5.0	-2.3	.	45.9	49.0*
O=C(NC(=S)NCCC1=CCCCC1)c1ccco1	26.7	1.1	.	62.0*	36.9	.
O=c1cc(-c2c(F)c(F)c(F)c(F)c2F)oc2ccccc12	0.4	-0.1	1.8	-10.2	-31.3	-8.1
CNC[C@H](Cc1ccccc1)NC[C@@H](Cc1cccc2ccccc12)NCCc1ccc(C)cc1	-90.6*	-0.2	-14.3	-92.2	4.8	-45.4
Cc1ccc(NC(=O)c2cc(=O)[nH]c3ccccc23)cc1	-4.6	2.4	-2.1	3.8	-7.8	5.3
COCCn1c(SCc2ccc(Cl)cc2)nc2c1c(=O)[nH]c(=O)n2C	17.0	2.9	2.5	58.2*	.	.
O=C(NCCC1CCCC1)c1cccs1	6.6	1.4	3.2	10.9	.	50.1*
CC(C)(C)C(=O)Nc1cccc(-c2cc(-c3c(Cl)cccc3Cl)no2)c1	19.3	-4.4	-0.5	54.1*	.	.
C[C@@H]1CN([C@H](C)CO)S(=O)(=O)c2ccc(-c3ccc(C#N)cc3)cc2O[C@@H]1CN(C)C(=O)CN(C)C	.	.	.	.	.	-2.1
O=C(O)c1cc(N/N=C/C=C/c2ccccc2)ccc1Cl	5.2	1.7	13.6	9.8	?	90.0*
COc1cccc(NC(=O)N(C)C[C@@H]2Oc3ncc(/C=C/c4ccccc4)cc3C(=O)N([C@H](C)CO)C[C@H]2C)c1	.	.	.	.	.	7.6
C[C@@H]1CN([C@H](C)CO)C(=O)c2cccc(NS(C)(=O)=O)c2O[C@@H]1CN(C)Cc1ccccc1	.	.	.	.	.	-3.2
CCCCn1c(N)nc2ccccc21	-71.2*	-2.4	.	-76.6	-3.2	-3.9
CCCn1nc([N+](=O)[O-])c(C(C#N)c2nc3ccccc3o2)c(Cl)c1=O (centres undefined)	76.4	-0.7	.	97.3*	-6.5	.
Cc1occc1C(=O)N/N=C/C=C/c1ccccc1	20.7	7.9*	3.2	34.3	?	.
S=c1sc2c(Cl)ncnc2n1-c1ccccc1	477.7	-7.7	-8.7	565.5*	-67.6	-3.1
CCNC(=S)NNC(=O)c1csc(C(C)C)c1	10.3	3.3	20.4	28.4	24.2	50.0*
CN1[C@@H]2Cn3c(ccc(-c4ccncc4)c3=O)[C@H]1[C@@H](C(=O)Nc1nccs1)[C@@H]2CO	.	.	.	.	.	0.6
COc1ccc(C(=O)OCC(=O)c2ccc(CNC(C)=O)s2)cc1	.	-0.6	-2.5	.	17.5	17.9
C/C(=N\OC(=O)Nc1ccc(Cl)cc1)c1ccc(F)c(F)c1	16.9	5.4	3.4	22.4	27.7	3.4
COc1cccc(NC(=O)N(C)C[C@@H]2Oc3cc(/C=C/c4ccccc4)ccc3S(=O)(=O)N([C@@H](C)CO)C[C@H]2C)c1	.	.	.	.	.	-2.9
C[C@H](CO)N1C[C@H](C)[C@H](CN(C)Cc2ccc(Oc3ccccc3)cc2)Oc2ccc(NC(=O)NC3CCCCC3)cc2CC1=O	.	.	.	.	.	-5.9
COc1ccc2oc(=O)c(N3C(=O)c4ccccc4C3=O)cc2c1	-66.3*	-0.1	-1.1	-72.3	2.0	.
CC(C)CCn1cnc2c(sc3nc4c(cc32)CSC(C)(C)C4)c1=O	-37.0	-4.7	-1.5	-32.4	85.3*	.
SMILES	HSF1 inh	SMARCA2 activ	Wnt act	HSF-1 act	MITF act	esBAF inh
Cc1cc(=O)oc2cc(NC(=O)c3cc4ccccc4o3)ccc12	15.2	2.1	.	3.3	.	.
CO[C@H]1CN(C)C(=O)c2cc(NS(=O)(=O)c3cccc(C)c3)ccc2OC[C@@H](C)NC[C@H]1C	.	.	.	.	.	-2.2
COc1cccc(S(=O)(=O)N2C[C@H](O)COC[C@H]3O[C@H](CC(=O)N4CCCCC4)CC[C@@H]32)c1	.	.	.	.	.	0.9
CCOC(=O)Cc1csc(NC(=O)c2ccc(Br)s2)n1	0.4	.	.	-0.4	.	.
NC(=O)C1CCN(c2nc(-c3ccccc3Br)cs2)CC1	.	2.5	38.4*	.	.	.
Cc1ccc(NCCC(=O)c2cccs2)cc1C	9.2	3.0	-0.7	32.8	106.1*	67.6*
O=c1c2c3c(sc2nc2n1CCCCC2)CCCC3	18.0	4.2	39.4*	42.5	.	50.2*
COC(=O)[C@H](CCSC)NC(=O)Nc1cccc(C)c1C	40.4	-2.0	4.2	96.1*	.	.
COc1cccc(N/N=C/c2cccc(Br)c2O)c1	-6.4	-0.4	34.6*	-4.6	59.6	52.7*
Cc1cccc(N/N=C/c2ccc(C)s2)c1	-5.1	3.7	5.9	-3.7	104.3*	73.5*
COc1ccc(NC(=S)NC(=O)C2CCC2)cc1	9.4	3.6	38.1*	12.9	31.1	46.7*
CCCCOc1ccc(N=Cc2ccc[nH]2)cc1	-68.0*	-3.3	1.2	-73.3	-26.1	7.5
C=CCSc1nnc2c(n1)OC(c1cccnc1)Nc1ccccc1-2 (centres undefined)	9.0	1.5	53.6*	10.0	13.3	.
CC(=O)Nc1cccc(-c2csc(Nc3ncccn3)n2)c1	33.1	2.3	44.1*	48.4	.	.
Cc1ccc(C(=O)c2coc3ccc(O)c(Cl)c23)cc1	7.8	3.1	66.7*	8.4	.	67.6*
CNC[C@H]1OCCCC[C@@H](C)Oc2ccc(NS(=O)(=O)c3ccccc3)cc2C(=O)N([C@@H](C)CO)C[C@@H]1C	.	.	.	.	.	0.2
CCCC#Cc1ccc2c(c1)O[C@@H](CN(C)C(=O)c1cnccn1)[C@@H](C)CN([C@@H](C)CO)S2(=O)=O	.	.	.	.	.	2.1
CSc1ccc(C2C(C#N)=C(N)N(c3ccccc3)C3=C2C(=O)CCC3)cc1 (centres undefined)	22.2	3.5	1.4	57.6*	-5.9	12.0
O=C(c1ccc(F)cc1)N1CCC(c2ccccc2)C1 (centres undefined)	16.9	2.0	34.2*	-2.6	.	32.9
COc1ccc(C)cc1S(=O)(=O)Nc1cccc(-c2ccc(N3CCCCCC3)nn2)c1	-5.9	0.9	6.1	-6.9	13.7	?
O=C(N/N=C/c1cc([N+](=O)[O-])ccc1O)C1CC1	-11.9	-2.4	2.5	-18.0	-22.5	12.8
C[C@H](CO)N1C[C@H](C)[C@H](CN(C)Cc2ccncc2)Oc2ccc(NS(=O)(=O)c3ccc(Cl)cc3)cc2CC1=O	.	.	.	.	.	0.9
C[C@@H]1CN([C@H](C)CO)S(=O)(=O)c2ccc(C#CC(C)(C)O)cc2O[C@H]1CN(C)CC1CC1	.	.	.	.	.	3.3
O=C(NCC[C@@H]1CC[C@H](NS(=O)(=O)c2cccc(F)c2)[C@@H](CO)O1)c1cnccn1	.	.	.	.	.	-0.2
CCCCCCSc1nsc(NC(C)=O)n1	20.1	3.2	.	35.9	66.6	59.7*
Cn1nnc2cc(C(=O)Nc3ccc4ccccc4c3)ccc21	11.0	5.2	55.5*	35.1	?	.
C/C=C/c1cnc2c(c1)C(=O)N([C@H](C)CO)C[C@H](C)[C@H](CN(C)C(=O)Cc1ccccn1)O2	.	.	.	.	.	-2.1
